Each compound was assayed against Glucose transporter (Leishmania mexicana) (UniProt O61059) (assay: ST_JUDE_LEISH: Cytotoxicity at 2uM final concentration against transgenic Leishmania Mexicana promastigotes LmGT2 that are glucose transport deficient and complemented with the L. Mexicana glucose transporter 2. Activity is measured by DNA content using SYBR green in vitro).
Format: functional
Cc1cc(=NN=Cc2ccc(F)cc2)c2ccc(F)cc2[nH]1 gave an inhibition of -0.46%. In the case of CN1CCCC(CN2CCN(Cc3cccc(-c4ccc(-c5nc6cc(C(F)(F)F)ccc6[nH]5)cc4)c3)CC2)C1 (stereo not given), the inhibition is reported as 1.86%. CC(C)CCOc1ccc(NC(=O)c2cccs2)cc1 was tested, and the inhibition was 5.27%. O=C(Nc1ccc(CCN2CCC(c3nc(COCC(F)(F)F)c(-c4ccccc4)o3)CC2)cc1)c1ccc(F)cc1 showed an inhibition of -0.66%. Compound N#Cc1cccc(-c2ccc(C(=O)Nc3ccc4c(c3)CCN(C3CCC3)CC4)cn2)c1 has an inhibition of 5.26%. With Cc1ccnc(NC(c2cccc(Cl)c2Cl)c2ccc3cccnc3c2O)c1 (stereo not given) the inhibition was -0.63%. O=C(/C=C/c1ccc(Cl)c(Cl)c1)NC1CCN(Cc2ccc(O)cc2)C1 (stereo not given) gave an inhibition of -0.76%. COc1cccc(C(O)CNc2ccnc(Nc3ccc(Cl)cc3)n2)c1 (stereo not given) gave an inhibition of 1.85%. N#Cc1ccc(N(CCOC(=O)c2ccccc2)Cc2ccccc2C(F)(F)F)cc1C(F)(F)F gave an inhibition of -0.51%. For CCCCCCCN(Cc1ccc(OC(C)(C)C(=O)OCC)cc1)C(=O)Cc1ccc(F)cc1F, the inhibition was 2.23%. Work on O=S(=O)(NCCN1CCCC1)c1ccc(-c2ccc(CNC3Cc4ccccc4C3)cc2)cc1F yielded an inhibition of 5.36%. For O=C(Nc1cccc(-c2csc(-c3nc4ccccc4[nH]3)c2)c1)c1cccnc1, the inhibition was -0.53%. Compound O=C(/C=C/c1ccc([N+](=O)[O-])cc1)N1CCC(NS(=O)(=O)c2ccc(F)cc2)CC1 has an inhibition of 7.08%. Compound Nc1nc(N)c2c(Cl)c(N3CCOCC3)ccc2n1 has an inhibition of 34.6%. For CN1CCC(c2c[nH]c3ccc(NC(=O)Nc4ccc(-c5ccncc5)cc4Cl)cc23)CC1, the inhibition was 2.14%. CCCC(=O)NC(c1ccc(C)cc1)c1ccc2cccnc2c1O (stereo not given) showed an inhibition of -1.36%. In the case of NCc1ccc(CNCc2cccc(-c3cccc(-c4nc5cc(F)ccc5[nH]4)c3)c2)cc1, the inhibition is reported as 8.54%. CC(C)C[C@@H](/C=N/N1CCOC1=O)NC(=O)[C@H](CC(C)C)NC(=O)c1ccc(F)cc1 showed an inhibition of 6.1%. Cc1cccc2nc(-c3ccc(-c4cccc(CN5CCN(c6ccncc6)CC5)c4)s3)[nH]c12 showed an inhibition of 0.33%. O=C(/C=C/c1ccc(Cl)c(Cl)c1)N1CCC(CNCc2cccc3cc[nH]c23)CC1 showed an inhibition of 1.48%. Work on CCCC1(NC[C@@H](O)[C@H](Cc2ccccc2)NC(=O)c2cc(NCC)cc(N3CCCCS3(=O)=O)c2)CCC1 yielded an inhibition of 2.83%. Compound c1ccc2[nH]c(-c3ccc(-c4ccc(CNCC5CCCO5)cc4)s3)nc2c1 (stereo not given) has an inhibition of 5.42%. Cc1c(CC(=O)NCCC2CCN(CCCCCNC(=O)/C=C/c3ccc(Cl)c(Cl)c3)CC2)sc2ccc(Cl)cc12 was tested, and the inhibition was 6.13%. In the case of CCOC(=O)C(C)(C)Oc1ccc(C(=C2CC(C)(C)CC(C)(C)C2)c2ccc(O)cc2)cc1, the inhibition is reported as 3.56%. For CC(C)N(Cc1ccccc1)C(=O)CN1C(=O)COc2ccc(S(=O)(=O)N3CCCCCC3)cc21, the inhibition was 10.5%.
